This passage reports binding signal results from PMC9911399, “Two distinct binding modes provide the RNA-binding protein RbFox with extraordinary sequence specificity”.

T1: RBFOX1 RRM (Homo sapiens, UniProt Q9NWB1 109-208)
T1 sequence: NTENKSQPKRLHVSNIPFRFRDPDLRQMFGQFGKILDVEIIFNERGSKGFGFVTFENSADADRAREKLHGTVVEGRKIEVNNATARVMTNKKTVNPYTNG

B1: UCAGACC (DNA:RNA)
RNA: GGGAGACCGGAAUUCAGAUUGUCCUCAGACCUUAAAUCCCGUCGUAGCCACCA
DNA 1: CAATCTGAATTCCGGTCTCCC
DNA 2: TGGTGGCTACGACGGGATT
B2: UGAGCUA (DNA:RNA)
RNA: B1 RNA with C26G, A29C, C30U, C31A
DNA 1: CAATCTGAATTCCGGTCTCCC
DNA 2: TGGTGGCTACGACGGGATT
B3: UAGAGGG (DNA:RNA)
RNA: B1 RNA with C26A, A27G, G28A, A29G, C30G, C31G
DNA 1: CAATCTGAATTCCGGTCTCCC
DNA 2: TGGTGGCTACGACGGGATT
B4: AACACAA (DNA:RNA)
RNA: GGGAGACCGGAAUUCAGAUUGUCCAACACAAUUAAAUCCCGUCGUAGCCACCA
DNA 1: CAATCTGAATTCCGGTCTCCC
DNA 2: TGGTGGCTACGACGGGATT
B5: GAGAUCC (DNA:RNA)
RNA: B4 RNA with A25G, C27G, C29U, A30C, A31C
DNA 1: CAATCTGAATTCCGGTCTCCC
DNA 2: TGGTGGCTACGACGGGATT
B6: UCUGUUC (DNA:RNA)
RNA: B1 RNA with A27U, A29U, C30U
DNA 1: CAATCTGAATTCCGGTCTCCC
DNA 2: TGGTGGCTACGACGGGATT
B7: GAGGGGG (DNA:RNA)
RNA: B4 RNA with A25G, C27G, A28G, C29G, A30G, A31G
DNA 1: CAATCTGAATTCCGGTCTCCC
DNA 2: TGGTGGCTACGACGGGATT
B8: GUGCUGG (DNA:RNA)
RNA: GGGAGACCGGAAUUCAGAUUGUCCGUGCUGGUUAAAUCCCGUCGUAGCCACCA
DNA 1: CAATCTGAATTCCGGTCTCCC
DNA 2: TGGTGGCTACGACGGGATT
B9: GGCUGGU (DNA:RNA)
RNA: B8 RNA with U26G, G27C, C28U, U29G, G31U
DNA 1: CAATCTGAATTCCGGTCTCCC
DNA 2: TGGTGGCTACGACGGGATT
B10: UGGCGUC (DNA:RNA)
RNA: B8 RNA with G25U, U26G, U29G, G30U, G31C
DNA 1: CAATCTGAATTCCGGTCTCCC
DNA 2: TGGTGGCTACGACGGGATT
B11: UUGCUGG (DNA:RNA)
RNA: B8 RNA with G25U
DNA 1: CAATCTGAATTCCGGTCTCCC
DNA 2: TGGTGGCTACGACGGGATT
B12: GCUGGUU (DNA:RNA)
RNA: B1 RNA with U25G, A27U, A29G, C30U, C31U
DNA 1: CAATCTGAATTCCGGTCTCCC
DNA 2: TGGTGGCTACGACGGGATT
B13: UGGCUGG (DNA:RNA)
RNA: B8 RNA with G25U, U26G
DNA 1: CAATCTGAATTCCGGTCTCCC
DNA 2: TGGTGGCTACGACGGGATT
B14: UCCUGGC (DNA:RNA)
RNA: B1 RNA with A27C, G28U, A29G, C30G
DNA 1: CAATCTGAATTCCGGTCTCCC
DNA 2: TGGTGGCTACGACGGGATT
B15: UGGCGUG (DNA:RNA)
RNA: B8 RNA with G25U, U26G, U29G, G30U
DNA 1: CAATCTGAATTCCGGTCTCCC
DNA 2: TGGTGGCTACGACGGGATT
B16: CGGCUGG (DNA:RNA)
RNA: B8 RNA with G25C, U26G
DNA 1: CAATCTGAATTCCGGTCTCCC
DNA 2: TGGTGGCTACGACGGGATT
B17: UGGCUUG (DNA:RNA)
RNA: B8 RNA with G25U, U26G, G30U
DNA 1: CAATCTGAATTCCGGTCTCCC
DNA 2: TGGTGGCTACGACGGGATT
B18: UGGCGUA (DNA:RNA)
RNA: B8 RNA with G25U, U26G, U29G, G30U, G31A
DNA 1: CAATCTGAATTCCGGTCTCCC
DNA 2: TGGTGGCTACGACGGGATT
B19: UGGCUUC (DNA:RNA)
RNA: B8 RNA with G25U, U26G, G30U, G31C
DNA 1: CAATCTGAATTCCGGTCTCCC
DNA 2: TGGTGGCTACGACGGGATT
B20: GCUAGGA (DNA:RNA)
RNA: B4 RNA with A25G, A26C, C27U, C29G, A30G
DNA 1: CAATCTGAATTCCGGTCTCCC
DNA 2: TGGTGGCTACGACGGGATT

Positions count from the first letter of the chain named. In all, about 16,000 sequences were measured (“ka relative to ugcaugu”: median about 0.0091, highest 2% from about 0.032 on). The entries come from a sample that favours the highest values as a whole.

The test concerns the target T1, RBFOX1 RRM. As to the kind of experiment: EMSA; HiTS-Eq, 1 nM pool, 10 min; buffer printed only for the single-RNA assays: 10 mM Tris pH 7.5, 150 mM NaCl, 3.4 mM EDTA, 0.001% NP-40, 30 C. The following applies: tags: His6 N-terminal (pET28a); label: 5' 32P. A digest of the protocol:
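A pool of RNA with 7 randomized nucleotides, 5′-radiolabelled and with DNA-annealed flanks, was equilibrated at 1 nM for 10 min in 50 µL with purified RbFox RRM, wild type or mutant, across increasing protein concentrations. Free RNA was separated by 8% native PAGE, excised, reverse-transcribed, barcoded by PCR and sequenced. Relative association constants were obtained from read-count changes of each RNA species versus the control reaction and normalised to the cognate motif.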
(In general: In EMSA bound probe runs differently from free probe, usually more slowly.)
As for B1, the binding signal is 0.00454 KA relative to UGCAUGU.

As to B2, the binding signal is 0.015 KA relative to UGCAUGU.

In the case of B3, the binding signal is 0.00669 KA relative to UGCAUGU.

In the case of B4, the binding signal is 0.00155 KA relative to UGCAUGU.

B5: the binding signal is 0.0136 KA relative to UGCAUGU.

With B6, the binding signal was 0.0184 KA relative to UGCAUGU.

For B7, the binding signal was 0.0168 KA relative to UGCAUGU.

Take B8: the binding signal is 0.0295 KA relative to UGCAUGU.

Regarding B9, the binding signal was 0.0324 KA relative to UGCAUGU.

Regarding B10, the binding signal was 0.0251 KA relative to UGCAUGU.

For B11, the binding signal is 0.0302 KA relative to UGCAUGU.

Consider B12, for which the binding signal is 0.0289 KA relative to UGCAUGU.

Take B13: the binding signal was 0.0415 KA relative to UGCAUGU.

Turning to B14, the binding signal is 0.0109 KA relative to UGCAUGU.

With B15, the binding signal was 0.0332 KA relative to UGCAUGU.

For B16, the binding signal is 0.0236 KA relative to UGCAUGU.

Consider B17, for which the binding signal is 0.0526 KA relative to UGCAUGU.

For the molecule B18, the binding signal was 0.0143 KA relative to UGCAUGU.

As to B19, the binding signal was 0.0201 KA relative to UGCAUGU.

B20: the binding signal was 0.00693 KA relative to UGCAUGU.
